# Only some compounds are listed: those with a hit (about 7.3% of all), similar ones and a draw of the others.
# SMN2 splice enh – qHTS Assay for Enhancers of SMN2 Splice Variant Expression | 2.8% of 210,000 active | HEK293 SMN2-luciferase splicing reporter, luminescence, 30-36 h | Potency, µM (titrated, usually from 46.1 µM), inactives show at the highest dose activity change, positive = activation, hits mostly activators; further: % of control where 0% means no effect; nearly all actives have a fitted effect of over 55% in size
#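 HEK293 cells carry an SMN2 minigene-luciferase reporter in which exon 7 inclusion puts luciferase in frame. Cells were seeded at 2000 cells/well, attached for 10-12 hours, then exposed to compounds for 30-36 hours at 37C before ONE-Glo luminescence.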
# Luc counter – Counterscreen for Luciferase (Kinase-Glo TM) Inhibition. Kinase-Glo luciferase, ATP luminescence, 8 min. Potency, µM (doses to about 38.3 µM), for inactives: at the top dose activity change, negative = inhibition, most hits filed as inhibitors. 0.28% of 200,000 active. AID 1379, 2008; further: on the % scale 0 is the no-effect control and ±100 the full control effect; nearly all actives have a fitted effect of over 60% in size
#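 Compounds were added to a substrate mix at pH 7.2 (50 mM imidazole, 10 uM ATP, within the enzyme's linear range), followed by Kinase-Glo detection reagent; luminescence was measured after 8 minutes at ambient temperature.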
# NPC1 prom act – qHTS Assay for NPC1 Promoter Activators | Huh7 NPC1 promoter luciferase reporter, 24 h | 2.4% of 320,000 active | AID 485313, 2010 | Potency, µM (titrated, usually from 9.22 µM), without a hit: top-dose activation, usual class: activators; further: % of control where 0% means no effect; nearly all actives have a fitted effect of over 60% in size
#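 Huh7 cells stably carrying NPC1 promoter–luciferase, plated in Opti-MEM with 10% FBS for 2 h, were exposed to compound in DMSO for 24 h at 37 °C; luciferase reagent was added for 10 min and luminescence read.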
# Rab9 promoter act – qHTS Assay for Rab9 Promoter Activators; AID 485297, 2010; 2.8% of 320,000 active; Huh7 Rab9 promoter-luciferase reporter, luminescence, 24 h; Potency, µM (doses to about 9.22 µM), for inactives: at the top dose activation, negative = inhibition, most hits filed as activators; further: % of control where 0% means no effect; nearly all actives have a fitted effect of over 60% in size
#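 Promoter activation is measured as luciferase luminescence in Huh7 cells stably transfected with a Rab9 promoter–luciferase construct, following 24 h compound exposure at 37 °C and 10 min reagent incubation at ambient temperature.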
# ELG1 genotoxic – qHTS screen for small molecules that induce genotoxicity in human embryonic kidney (HEK293T) cells expressing luciferase-tagged ELG1; HEK293T ELG1-luciferase reporter, luminescence, 16 h; Potency, µM (highest dose often 46 µM), without a hit: at the top dose activity change, positive = activation, usual class: activators; 1.3% of 330,000 active; further: % of control where 0% means no effect; nearly all actives have a fitted effect of over 60% in size
#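 ELG1-luciferase HEK293T cells, 2,000/well; compound pinned in; 16 hr, 37 °C, 5% CO2; ONE-Glo, 30 min RT; luminescence on CCD imager.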
# FLuc modulator – qHTS profiling assay for firefly luciferase inhibitor/activator using purifed enzyme and Km concentrations of substrates (counterscreen for miR-21 project) | Luciferin 4-monooxygenase (Photinus pyralis), P08659 | purified FLuc, Km substrates, luminescence inhibition | Potency, µM (top dose mostly 57.5 µM), without a hit: at the top dose activity change, negative = inhibition, actives largely listed as inhibitors | 6.9% of 360,000 active | AID 588342, 2011;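 further: plate controls were vehicle for no effect and reference inhibitor for full effect; nearly all actives have a fitted effect of over 55% in size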
# Target sequence (P08659 whole entry, looked up): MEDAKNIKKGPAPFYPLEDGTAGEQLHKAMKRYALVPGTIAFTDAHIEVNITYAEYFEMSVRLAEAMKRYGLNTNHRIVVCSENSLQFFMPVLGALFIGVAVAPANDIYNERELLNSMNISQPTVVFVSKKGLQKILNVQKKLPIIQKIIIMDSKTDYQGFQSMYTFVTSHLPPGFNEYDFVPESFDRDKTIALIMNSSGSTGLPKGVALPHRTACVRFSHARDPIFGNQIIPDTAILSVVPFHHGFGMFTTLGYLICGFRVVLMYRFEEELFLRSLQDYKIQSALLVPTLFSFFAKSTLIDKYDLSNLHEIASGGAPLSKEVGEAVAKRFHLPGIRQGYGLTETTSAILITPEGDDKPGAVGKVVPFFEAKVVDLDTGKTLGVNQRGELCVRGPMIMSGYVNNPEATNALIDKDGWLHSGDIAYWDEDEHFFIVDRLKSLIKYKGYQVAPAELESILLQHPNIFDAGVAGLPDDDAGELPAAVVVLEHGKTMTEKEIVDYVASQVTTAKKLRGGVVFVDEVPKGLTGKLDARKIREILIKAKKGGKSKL
#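 Purified P. pyralis luciferase (10nM final) with 10uM D-luciferin and 10uM ATP (Km levels) in 50mM Tris acetate pH 7.5, 10mM Mg acetate, 0.01% Tween-20, 0.05% BSA; qHTS 6-point titration, ~60 µM downward; luminescence read.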
# Numbers without * were called inactive; ? = inconclusive; / = not tested or not shown; [ ] = dose if it differs, or a comment. The call rests on the fitted dose curve; in most records, active means well fitted curve in the direction sought with a large enough effect; inconclusive means small, poorly fitted or top-dose-only effect, or another doubt; inactive means no such curve, though single readings can be large; an effect the other way counts as inactive or inconclusive. Potency means the concentration at half of the fitted maximal effect.
SMILES,SMN2 splice enh,Luc counter,NPC1 prom act,Rab9 promoter act,ELG1 genotoxic,FLuc modulator
C[C@@H](NC(=O)c1coc(=O)c(Br)c1)c1ccccc1,13µM*,5%,2%,8%,21µM*,-2%
COc1ccc(OCC(=O)Nc2ccc(NC(=O)c3cccs3)cc2)cc1,/,/,1%,3%,12%,4%
O=C(c1ccc2c(c1)N(Cc1ccc(Cl)cc1)C(=O)c1ccccc1S2(=O)=O)N1CCCCCC1,-14%,/,/,/,/,6%
Cc1cc(C)c2c(-n3cccc3)c(C(=O)NCCc3ccc(Cl)cc3)sc2n1,/,/,/,/,/,-1%
CCCSCCCNC(=O)c1ccc2c(c1)sc1nc(-c3ccc(OCC)cc3)cn12,/,/,/,/,/,2%
COc1ccc(/C=C2\OC(=O)c3c(OC)cccc32)cc1OC,?,-10%,2.8µM*,2.8µM*,?,1.1µM*
COc1ccc(-c2c(C)nc3c(-c4ccccn4)cnn3c2N)cc1,/,/,0.32µM*,0.32µM*,1.2µM*,0.54µM*
Nc1nc2c(C(=O)N3CCOCC3)nnn2c2ccccc12,/,/,3.2µM*,3.2µM*,?,12µM*
Cc1ccc(CNC(=O)COc2cc(O)c3c(c2)OC(C)(C)CC3=O)cc1,/,/,-4%,0%,0%,-17%
O=C(Oc1ccc(-c2ccccc2)cc1)C1C2CCCCC21 (configuration not stated),5%,2%,-4%,-5%,17%,4.8µM*
O=C(Nc1ccccc1)N(O)c1ccc(Cl)cc1,?,-5%,?,3.5µM*,?,12µM*
C(=N\NCc1ccccc1)/c1ccc2nccnc2c1,/,/,3.5µM*,2.5µM*,?,12µM*
O=C(Cn1ncc2c([nH]c3ccccc32)c1=O)Nc1cc(F)ccc1F,/,/,/,/,/,-1%
CC(C)OCCOc1ccc2oc(-c3ccco3)cc(=O)c2c1,/,/,?,?,8%,24µM*
O=C(Nc1nnc2n1CCS2)c1ccccc1,/,/,/,/,/,1%
O=C(c1ccc(-n2c(=O)c(=O)[nH]c3ccccc32)cc1)N1CCCN(Cc2ccccc2)CC1,/,-4%,/,/,/,/
Cc1cc2c(cc1C)NC(CC(=O)Nc1ccccc1SC(F)(F)F)C(=O)N2 (configuration not stated),-3%,/,/,/,/,4%
COc1cccc(Nc2nn3c(=O)c4ccccc4nc3s2)c1,/,/,?,-6%,13%,?
CN(C)c1ccc(NC(=O)CN2CCN(CC(=O)Nc3ccc(Br)cc3)CC2)cc1,/,/,/,/,/,-15%
COc1cccc(C(=O)NCCc2csc(-c3ccc(Cl)cc3)n2)c1,/,/,/,/,/,21µM*
NC(=O)c1ccccc1NC(=O)CN1CCCCCC1,/,/,18%,0%,-6%,4%
COc1cc(/C=N/N2CCOCC2)ccc1OCc1ccc(Cl)cc1,11µM*,5%,-3%,17%,?,11µM*
CCOC(=O)c1cc(S(=O)(=O)Nc2c(C)cc(C)cc2C)[nH]n1,/,/,/,/,/,-3%
CCOC(=O)N1CCc2c(sc3c2c(=O)n(Cc2ccccc2)c(=O)n3CC(=O)Nc2ccccc2F)C1,-14%,/,/,/,/,-6%
COc1cc(OC)cc(C(=O)NCC(=O)OCc2nc3ccccc3s2)c1,/,-8%,14%,?,?,9.5µM*
SMILES,SMN2 splice enh,Luc counter,NPC1 prom act,Rab9 promoter act,ELG1 genotoxic,FLuc modulator
O=C(Nc1ccccc1)c1ccc(S(=O)(=O)Nc2cccc(O)c2)cc1,/,/,-1%,-4%,-9%,0%
CCOc1ccc(-c2nnc(SCC(=O)N3CCOCC3)o2)cc1,?,-2%,?,2.2µM*,?,11µM*
COc1cccc(Nc2ncnc3sccc23)c1,/,/,?,?,15%,17µM*
CCCCc1nnc(NC(=O)C=C(C)C)s1,14%,3%,0%,3%,-2%,-2%
CCc1ccc(-c2cc(C(=O)N/N=C/c3ccco3)[nH]n2)cc1,0%,-5%,13%,1%,-7%,?
Cn1cc(Cl)c(C(=O)OCC(=O)Nc2nc(-c3ccc(Br)cc3)cs2)n1,16µM*,-3%,14%,17%,-1%,?
Cc1[nH]c2ccccc2c1/C=N/NC(=O)c1cccc([N+](=O)[O-])c1,-3%,1%,-7%,-3%,-4%,?
Cc1ccc(-c2cn3nc(N4CCCC(C(=O)NCc5ccc(F)cc5)C4)sc3n2)cc1 (configuration not stated),/,/,/,/,/,8.5µM*
O=C(COc1ccc(Cl)cc1Cl)NN=C1CCCCC1,-18%,3%,0%,-7%,1%,7.6µM*
CSc1ccc(/C=C/c2nc3ccccc3n2S(=O)(=O)c2ccc(F)c(C)c2)cc1,/,/,/,/,/,0.27µM*
O=C(CCS(=O)(=O)c1cccs1)NC1CCCCCC1,20%,-3%,2.8µM*,3.5µM*,?,17µM*
Cc1ccc(CCNC(=O)c2ccc3c(c2)c(C)c(C)n3Cc2ccccc2)cc1,/,/,/,/,/,-9%
CCc1ccc(-n2nc3cc(C)c(NC(=O)c4ccccc4C)cc3n2)cc1,11%,/,/,/,/,?
O=c1[nH]cnc2cc(-c3ccc(Br)cc3)sc12,/,/,2.5µM*,2.8µM*,?,7.6µM*
CCCn1c(CNC(=O)c2cccs2)nc2ccccc21,-7%,20%,-1%,-9%,-6%,-2%
CCOC(=O)Cn1nc(/C=C/c2ccc(C(C)C)cc2)ccc1=O,-11%,-1%,22%,13%,1%,11µM*
Cc1ccc(C(=O)c2oc3ccccc3c2N)cc1,13µM*,2%,?,?,?,17µM*
O=C(CCn1cnc2onc(-c3ccc(F)cc3)c2c1=O)N1CCN(c2cccc(Cl)c2)CC1,/,/,/,/,/,-2%
